Shown are actives, neighbours in structure and some others; about 21% of the full set was active somewhere.
Cycloheximide cs: Cycloheximide Counterscreen for Small Molecule Inhibitors of Shiga Toxin; AID 2314, 2010; actives 12% (n = 300,000); cell reporter, cycloheximide protein synthesis inhibition counterscreen; max response, %; in the data active = max response mostly above about 13%, no sharp cut-off; inactive = mostly below about 14%; note: read at 38.3 µM for the half of the compounds with a filed dose; 0% is about no effect
Pf growth 96h: Primary qHTS for delayed death inhibitors of the malarial parasite plastid, 96 hour incubation; P. falciparum luciferase reporter growth, 96 h; Potency, µM (doses to about 28.7 µM), inactives show at the top dose activity change, negative = inhibition, usual class: inhibitors; actives 6.9% (n = 320,000); note: potency is the fitted concentration of half-maximal effect; % is set by controls: 0 for no effect and ±100 for the full control effect
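96 h incubation, 37 C, 5% CO2, of luciferase-reporter P. falciparum-infected RBCs (2% hematocrit, 0.05% parasitemia final) with test compounds; endpoint luminescence.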
NS1 inh: qHTS Assay for Inhibitors of Influenza NS1 Protein Function. AID 2326, 2010. Potency, µM (doses to about 46.1 µM), without a hit: at the top dose activity, positive = more growth. actives 0.4% (n = 270,000); calls by dose curve; note: potency is the fitted concentration of half-maximal effect; actives are rising curves; nearly all actives have a fitted effect of over 50% in size
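Growth recovery, yeast-based: influenza A NS1 expressed in S. cerevisiae causes slow growth, and suppressors are detected by OD600. The parent strain without NS1 is used as positive control.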
Pf growth 48h: Primary qHTS for delayed death inhibitors of the malarial parasite plastid, 48 hour incubation; P. falciparum luciferase growth in erythrocytes, 48 h; Potency, µM (doses to about 28.7 µM), for inactives: at the top dose activity change, negative = inhibition, usual class: inhibitors; actives 5.9% (n = 310,000); AID 504832, 2011; note: potency is the fitted concentration of half-maximal effect; % is set by controls: 0 for no effect and ±100 for the full control effect
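In quantitative HTS format, infected erythrocytes bearing luciferase-reporter parasites were treated for a single generation at 37 C. Luminescence after adding detection reagent served as the growth measure.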
Shiga inhibitor: A qHTS for Small Molecule Inhibitors of Shiga Toxin | Vero cells, Shiga toxin protein synthesis inhibition reporter | inhibition, % at 38.7 µM | actives 9.2% (n = 290,000) | AID 2315, 2010; in the data active = inhibition mostly above about 28%, no sharp cut-off; inactive = mostly below about 43%; note: 0% is about no effect
SARS PLpro yeast: qHTS of Yeast-based Assay for SARS-CoV PLP; actives 0.19% (n = 330,000); Potency, µM (top dose mostly 32.9 µM), for the others: top-dose activity, positive = growth rescue, usual class: activators; AID 485353, 2010; S. cerevisiae expressing SARS-CoV PLpro, growth rescue; calls by dose curve; note: potency is the fitted concentration of half-maximal effect; 0% is about no effect; nearly all actives have a fitted effect of over 55% in size
* hit, by the source's call; [ ] = remark or other dose. Unless noted, calls come from the whole dose curve; as a rule, active = well fitted inhibition curve with a large enough effect; inconclusive = small, poorly fitted or top-dose-only effect, or another doubt; inactive = no such curve, though single readings can be large or run the other way.

For Cc1cc2cc(C#N)c(NCCNC(=S)NCCCN3CCOCC3)nc2cc1C the results were Cycloheximide cs -3, Pf growth 96h 223%, NS1 inh 13%, Pf growth 48h 13µM*, Shiga inhibitor -5 and SARS PLpro yeast 4%.
Screening Clc1cccc(-c2nn3c(-c4ccncc4)nnc3s2)c1 returned Cycloheximide cs -3, Pf growth 96h 13µM*, NS1 inh 3%, Pf growth 48h 20%, Shiga inhibitor -18 and SARS PLpro yeast -2%.
`O=S(=O)(CCc1ccncc1)c1ccc(Cl)cc1` gave Cycloheximide cs -4, Pf growth 96h 28%, NS1 inh 7%, Pf growth 48h 13%, Shiga inhibitor 2 and SARS PLpro yeast 0%.
Cc1ccc(C(C)(O)CS(=O)(=O)Cc2ccccc2)cc1 (stereo unspecified) was read as Cycloheximide cs 16*, Pf growth 96h -1%, NS1 inh -1%, Pf growth 48h -92%[0.00184 µM], Shiga inhibitor 19 and SARS PLpro yeast 0%.
Screening Cn1c(C(=O)NCC2CCCO2)cc2oc3ccccc3c21 (stereo unspecified) returned Cycloheximide cs 35*, Pf growth 96h 86%, NS1 inh -10%, Pf growth 48h 87%, Shiga inhibitor 103* and SARS PLpro yeast -3%.
Screening CCN(CC)S(=O)(=O)c1ccc(N2CCCCC2)c(NC(=O)/C(C#N)=C/c2ccc(OC)cc2)c1 returned Cycloheximide cs -5, Pf growth 96h 12µM*, NS1 inh 7%, Pf growth 48h inconclusive, Shiga inhibitor -7 and SARS PLpro yeast 7%.
Screening CCc1cc(=O)oc2c(C)c(OCC(=O)N3CCC(C(=O)O)CC3)ccc12 returned Cycloheximide cs -4, Pf growth 96h 3%, NS1 inh 3%, Pf growth 48h 23%, Shiga inhibitor -10 and SARS PLpro yeast 1%.
For CNC(=S)N(CCc1ccc(OC)c(OC)c1)Cc1cc2c(C)cc(C)cc2[nH]c1=O the results were Cycloheximide cs -1, Pf growth 96h 12µM*, NS1 inh 11%, Pf growth 48h inconclusive, Shiga inhibitor -18 and SARS PLpro yeast -6%.
`Cc1nn(C)c(Cl)c1CN1CCC(CO)(CC2CCCCO2)CC1` (stereo unspecified) gave Cycloheximide cs -3, Pf growth 96h 16%, NS1 inh 2%, Pf growth 48h 7%, Shiga inhibitor -22 and SARS PLpro yeast 0%.
C=C1c2cc(C)ccc2NC(=O)N1c1ccccc1 was read as Cycloheximide cs -6, Pf growth 96h -2%, NS1 inh -4%, Pf growth 48h 22%, Shiga inhibitor -17 and SARS PLpro yeast -12%.
Cn1c(/C(C#N)=C/c2cccc(O)c2)nc2ccccc21 was read as Cycloheximide cs 43*, Pf growth 96h 0%, NS1 inh -7%, Pf growth 48h inconclusive, Shiga inhibitor 74 and SARS PLpro yeast -1%.
O=C(CN1C(=O)N/C(=C\c2ccccc2OCc2ccc(C(=O)O)cc2)C1=O)Nc1ccccc1F was read as Cycloheximide cs -4, Pf growth 96h -20%, NS1 inh -2%, Pf growth 48h 6%, Shiga inhibitor -22 and SARS PLpro yeast 2%.
CCOc1ccc(CCNC(=O)COC(=O)CSc2ccc(C)cc2)cc1OCC was read as Pf growth 96h inconclusive, Pf growth 48h inconclusive and SARS PLpro yeast -3%.
`CCOc1ccc2oc(C(=O)N(C)CCc3ccc(OC)c(OC)c3)c(C)c2c1` gave Pf growth 96h inconclusive, Pf growth 48h inconclusive and SARS PLpro yeast 7%.
`Cc1nc2scc(C)n2c(=O)c1S(=O)(=O)Nc1ccc(N2CCOCC2)c(Cl)c1` gave Cycloheximide cs 6, Pf growth 96h 9.3µM*, NS1 inh 0%, Pf growth 48h -5%, Shiga inhibitor -5 and SARS PLpro yeast -5%.
For Cc1ccccc1N(C(=O)c1snc(C(N)=O)c1N)C(C(=O)NCC1CCCO1)c1ccc(N(C)C)cc1 (stereo unspecified) the results were Cycloheximide cs -7, Pf growth 96h inconclusive, NS1 inh 3%, Pf growth 48h 1.7µM*, Shiga inhibitor -7 and SARS PLpro yeast 1%.
For CCNCCC(CCC(C)C)c1ccc2c(c1)OCO2 (stereo unspecified) the results were Cycloheximide cs -6, Pf growth 96h 2.9µM*, NS1 inh 0%, Pf growth 48h inconclusive, Shiga inhibitor -11 and SARS PLpro yeast -1%.
CCOC(=O)NCCOc1ccc(Oc2ccccc2)cc1 was read as Cycloheximide cs 21* and Shiga inhibitor 30*.
Cc1ccc(/C=N/NC(=O)c2ccccc2OCc2cccc(Br)c2)o1 was read as Cycloheximide cs 15*, Pf growth 96h inconclusive, NS1 inh 0%, Pf growth 48h -29%, Shiga inhibitor -9 and SARS PLpro yeast -15%.
`c1ccc(C2[C@H]3CN(Cc4cccnc4)[C@H](c4ccccc4)C34CC2(c2cccnc2)C4)cc1` (stereo partly specified) gave Cycloheximide cs -5, Pf growth 96h 2.9µM*, NS1 inh -42%, Pf growth 48h 2.3µM*, Shiga inhibitor -7 and SARS PLpro yeast -12%.
`O=C1CSCN1c1ccc(Cl)cc1` gave Cycloheximide cs 7, Pf growth 96h 27%, NS1 inh 0%, Pf growth 48h 1%, Shiga inhibitor -1 and SARS PLpro yeast 0%.
`CCN(CC)S(=O)(=O)c1ccc(C)c(NC(=O)CSc2nc3ccc(C)cc3[nH]2)c1` gave Cycloheximide cs 2, Pf growth 96h inconclusive, NS1 inh -8%, Pf growth 48h inconclusive, Shiga inhibitor 15 and SARS PLpro yeast 13%.
Cc1ccc(Nc2nc(N)nc(CCl)n2)c(C)c1 was read as Cycloheximide cs 78*, Pf growth 96h -13%, NS1 inh 5%, Pf growth 48h inconclusive, Shiga inhibitor 106* and SARS PLpro yeast 1%.
For CCC1CCCCN1C(=O)c1ccc(OC2CCN(Cc3ccccn3)CC2)cc1 (stereo unspecified) the results were Cycloheximide cs -2, Pf growth 96h -13%, NS1 inh 2%, Pf growth 48h -24%, Shiga inhibitor -31 and SARS PLpro yeast -1%.
Screening COc1ccccc1NC(=O)c1sc2ncn(Cc3ccc(C)cc3)c(=O)c2c1C returned Cycloheximide cs -4, Pf growth 96h inconclusive, NS1 inh 13%, Pf growth 48h inconclusive, Shiga inhibitor 10 and SARS PLpro yeast -4%.
COc1ccc2[nH]c(C)c(CCN(Cc3cccs3)C(=S)Nc3ccccc3)c2c1 was read as Cycloheximide cs -1, Pf growth 96h 0.41µM*, NS1 inh inconclusive, Pf growth 48h 0.83µM*, Shiga inhibitor 15 and SARS PLpro yeast -1%.

Source: PubChem (National Center for Advancing Translational Sciences (NCATS))
